# Measurements reported in the supplement of paper PMC4466140.
# Molecular target: AgAbp1
# Assay: SPOT peptide array binding signal intensity (averaged, normalized) (arbitrary units (background-subtracted, floor 0; scale differs between SH3 domains)); higher = stronger binding of the SH3 domain to the peptide
# Summary of the method: (§1)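 GST-fused SH3 domains, from four yeast species, were produced in E. coli BL21(DE3) and captured on glutathione Sepharose. Membranes of cellulose carrying synthetic 15-mer peptides, in which cysteines had been replaced by serines, were exposed to each domain at 10 μg/ml overnight at 4°C in TBS-based blocking buffer. After anti-GST antibody, an HRP anti-mouse secondary and luminol, spots were imaged and quantified using Genespotter. Binding signal is normalized and background-subtracted spot intensity, averaged over replicates, in arbitrary units that differ between domains.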
row,Binder,SPOT peptide array binding signal intensity
1,LRWRHKFFLPAIAAI,73

# Molecular target: AgBbc1
# Assay: as above
# Summary of the method: as §1
row,Binder,SPOT peptide array binding signal intensity
1,LRWRHKFFLPAIAAI,14.2

# Molecular target: AgBem1-D1
# Assay: as above
# Summary of the method: as §1
row,Binder,SPOT peptide array binding signal intensity
1,LRWRHKFFLPAIAAI,52.5

# Molecular target: AgBzz1-D1
# Assay: as above
# Summary of the method: as §1
row,Binder,SPOT peptide array binding signal intensity
1,LRWRHKFFLPAIAAI,≤ 0

# Molecular target: AgBzz1-D2
# Assay: as above
# Summary of the method: as §1
row,Binder,SPOT peptide array binding signal intensity
1,LRWRHKFFLPAIAAI,≤ 0

# Molecular target: AgCyk3
# Assay: as above
# Summary of the method: as §1
row,Binder,SPOT peptide array binding signal intensity
1,LRWRHKFFLPAIAAI,0.5

# Molecular target: AgFus1
# Assay: as above
# Summary of the method: as §1
row,Binder,SPOT peptide array binding signal intensity
1,LRWRHKFFLPAIAAI,299

# Molecular target: AgHof1
# Assay: as above
# Summary of the method: as §1
row,Binder,SPOT peptide array binding signal intensity
1,LRWRHKFFLPAIAAI,9.38

# Molecular target: AgHse1
# Assay: as above
# Summary of the method: as §1
row,Binder,SPOT peptide array binding signal intensity
1,LRWRHKFFLPAIAAI,979

# Molecular target: AgLsb1
# Assay: as above
# Summary of the method: as §1
row,Binder,SPOT peptide array binding signal intensity
1,LRWRHKFFLPAIAAI,≤ 0

# Molecular target: AgLsb4
# Assay: as above
# Summary of the method: as §1
row,Binder,SPOT peptide array binding signal intensity
1,LRWRHKFFLPAIAAI,18.8

# Molecular target: AgMyo5
# Assay: as above
# Summary of the method: as §1
row,Binder,SPOT peptide array binding signal intensity
1,LRWRHKFFLPAIAAI,≤ 0

# Molecular target: AgNbp2
# Assay: as above
# Summary of the method: as §1
row,Binder,SPOT peptide array binding signal intensity
1,LRWRHKFFLPAIAAI,14.8

# Molecular target: AgRvs167
# Assay: as above
# Summary of the method: as §1
row,Binder,SPOT peptide array binding signal intensity
1,LRWRHKFFLPAIAAI,1.17

# Molecular target: AgSho1
# Assay: as above
# Summary of the method: as §1
row,Binder,SPOT peptide array binding signal intensity
1,LRWRHKFFLPAIAAI,32

# Molecular target: AgSla1-D1-D2
# Assay: as above
# Summary of the method: as §1
row,Binder,SPOT peptide array binding signal intensity
1,LRWRHKFFLPAIAAI,2.5

# Molecular target: AgSla1-D3
# Assay: as above
# Summary of the method: as §1
row,Binder,SPOT peptide array binding signal intensity
1,LRWRHKFFLPAIAAI,2.25

# Molecular target: CaAbp1-D1
# Assay: as above
# Summary of the method: as §1
row,Binder,SPOT peptide array binding signal intensity
1,LRWRHKFFLPAIAAI,312

# Molecular target: CaAbp1-D2
# Assay: as above
# Summary of the method: as §1
row,Binder,SPOT peptide array binding signal intensity
1,LRWRHKFFLPAIAAI,422

# Molecular target: CaBbc1
# Assay: as above
# Summary of the method: as §1
row,Binder,SPOT peptide array binding signal intensity
1,LRWRHKFFLPAIAAI,13

# Molecular target: CaBem1-D1
# Assay: as above
# Summary of the method: as §1
row,Binder,SPOT peptide array binding signal intensity
1,LRWRHKFFLPAIAAI,4.5

# Molecular target: CaBzz1-D1
# Assay: as above
# Summary of the method: as §1
row,Binder,SPOT peptide array binding signal intensity
1,LRWRHKFFLPAIAAI,23.2

# Molecular target: CaBzz1-D2
# Assay: as above
# Summary of the method: as §1
row,Binder,SPOT peptide array binding signal intensity
1,LRWRHKFFLPAIAAI,0.25

# Molecular target: CaCyk3
# Assay: as above
# Summary of the method: as §1
row,Binder,SPOT peptide array binding signal intensity
1,LRWRHKFFLPAIAAI,1.5

# Molecular target: CaFus1
# Assay: as above
# Summary of the method: as §1
row,Binder,SPOT peptide array binding signal intensity
1,LRWRHKFFLPAIAAI,728

# Molecular target: CaHof1
# Assay: as above
# Summary of the method: as §1
row,Binder,SPOT peptide array binding signal intensity
1,LRWRHKFFLPAIAAI,≤ 0

# Molecular target: CaHse1
# Assay: as above
# Summary of the method: as §1
row,Binder,SPOT peptide array binding signal intensity
1,LRWRHKFFLPAIAAI,28.5

# Molecular target: CaLsb1
# Assay: as above
# Summary of the method: as §1
row,Binder,SPOT peptide array binding signal intensity
1,LRWRHKFFLPAIAAI,0.25

# Molecular target: CaLsb4
# Assay: as above
# Summary of the method: as §1
row,Binder,SPOT peptide array binding signal intensity
1,LRWRHKFFLPAIAAI,2.5

# Molecular target: CaMyo5
# Assay: as above
# Summary of the method: as §1
row,Binder,SPOT peptide array binding signal intensity
1,LRWRHKFFLPAIAAI,4

# Molecular target: CaNbp2
# Assay: as above
# Summary of the method: as §1
row,Binder,SPOT peptide array binding signal intensity
1,LRWRHKFFLPAIAAI,116

# Molecular target: CaRvs167
# Assay: as above
# Summary of the method: as §1
row,Binder,SPOT peptide array binding signal intensity
1,LRWRHKFFLPAIAAI,12.8

# Molecular target: CaRvs167-3
# Assay: as above
# Summary of the method: as §1
row,Binder,SPOT peptide array binding signal intensity
1,LRWRHKFFLPAIAAI,24

# Molecular target: CaSho1
# Assay: as above
# Summary of the method: as §1
row,Binder,SPOT peptide array binding signal intensity
1,LRWRHKFFLPAIAAI,228

# Molecular target: CaSla1-D1-D2
# Assay: as above
# Summary of the method: as §1
row,Binder,SPOT peptide array binding signal intensity
1,LRWRHKFFLPAIAAI,≤ 0

# Molecular target: CaSla1-D3
# Assay: as above
# Summary of the method: as §1
row,Binder,SPOT peptide array binding signal intensity
1,LRWRHKFFLPAIAAI,3.12

# Molecular target: ScAbp1
# Assay: as above
# Summary of the method: as §1
row,Binder,SPOT peptide array binding signal intensity
1,LRWRHKFFLPAIAAI,53.5

# Molecular target: ScBbc1
# Assay: as above
# Summary of the method: as §1
row,Binder,SPOT peptide array binding signal intensity
1,LRWRHKFFLPAIAAI,0.875

# Molecular target: ScBem1-D1
# Assay: as above
# Summary of the method: as §1
row,Binder,SPOT peptide array binding signal intensity
1,LRWRHKFFLPAIAAI,9.5

# Molecular target: ScBzz1-D1
# Assay: as above
# Summary of the method: as §1
row,Binder,SPOT peptide array binding signal intensity
1,LRWRHKFFLPAIAAI,4.5

# Molecular target: ScBzz1-D2
# Assay: as above
# Summary of the method: as §1
row,Binder,SPOT peptide array binding signal intensity
1,LRWRHKFFLPAIAAI,14.2

# Molecular target: ScCyk3
# Assay: as above
# Summary of the method: as §1
row,Binder,SPOT peptide array binding signal intensity
1,LRWRHKFFLPAIAAI,18.5

# Molecular target: ScFus1
# Assay: as above
# Summary of the method: as §1
row,Binder,SPOT peptide array binding signal intensity
1,LRWRHKFFLPAIAAI,209

# Molecular target: ScHof1
# Assay: as above
# Summary of the method: as §1
row,Binder,SPOT peptide array binding signal intensity
1,LRWRHKFFLPAIAAI,1.25

# Molecular target: ScHse1
# Assay: as above
# Summary of the method: as §1
row,Binder,SPOT peptide array binding signal intensity
1,LRWRHKFFLPAIAAI,1040

# Molecular target: ScLsb1
# Assay: as above
# Summary of the method: as §1
row,Binder,SPOT peptide array binding signal intensity
1,LRWRHKFFLPAIAAI,0.25

# Molecular target: ScLsb2
# Assay: as above
# Summary of the method: as §1
row,Binder,SPOT peptide array binding signal intensity
1,LRWRHKFFLPAIAAI,≤ 0

# Molecular target: ScLsb3
# Assay: as above
# Summary of the method: as §1
row,Binder,SPOT peptide array binding signal intensity
1,LRWRHKFFLPAIAAI,≤ 0

# Molecular target: ScLsb4
# Assay: as above
# Summary of the method: as §1
row,Binder,SPOT peptide array binding signal intensity
1,LRWRHKFFLPAIAAI,4.25

# Molecular target: ScMyo3
# Assay: as above
# Summary of the method: as §1
row,Binder,SPOT peptide array binding signal intensity
1,LRWRHKFFLPAIAAI,≤ 0

# Molecular target: ScMyo5
# Assay: as above
# Summary of the method: as §1
row,Binder,SPOT peptide array binding signal intensity
1,LRWRHKFFLPAIAAI,≤ 0

# Molecular target: ScNbp2
# Assay: as above
# Summary of the method: as §1
row,Binder,SPOT peptide array binding signal intensity
1,LRWRHKFFLPAIAAI,20.2

# Molecular target: ScPex13
# Assay: as above
# Summary of the method: as §1
row,Binder,SPOT peptide array binding signal intensity
1,LRWRHKFFLPAIAAI,≤ 0

# Molecular target: ScRvs167
# Assay: as above
# Summary of the method: as §1
row,Binder,SPOT peptide array binding signal intensity
1,LRWRHKFFLPAIAAI,1.5

# Molecular target: ScSho1
# Assay: as above
# Summary of the method: as §1
row,Binder,SPOT peptide array binding signal intensity
1,LRWRHKFFLPAIAAI,759

# Molecular target: ScSla1-D1-D2
# Assay: as above
# Summary of the method: as §1
row,Binder,SPOT peptide array binding signal intensity
1,LRWRHKFFLPAIAAI,≤ 0

# Molecular target: ScSla1-D3
# Assay: as above
# Summary of the method: as §1
row,Binder,SPOT peptide array binding signal intensity
1,LRWRHKFFLPAIAAI,≤ 0

# Molecular target: SpAbp1-D1
# Assay: as above
# Summary of the method: as §1
row,Binder,SPOT peptide array binding signal intensity
1,LRWRHKFFLPAIAAI,166

# Molecular target: SpBbc1
# Assay: as above
# Summary of the method: as §1
row,Binder,SPOT peptide array binding signal intensity
1,LRWRHKFFLPAIAAI,1.75

# Molecular target: SpBzz1-D1
# Assay: as above
# Summary of the method: as §1
row,Binder,SPOT peptide array binding signal intensity
1,LRWRHKFFLPAIAAI,≤ 0

# Molecular target: SpBzz1-D2
# Assay: as above
# Summary of the method: as §1
row,Binder,SPOT peptide array binding signal intensity
1,LRWRHKFFLPAIAAI,≤ 0

# Molecular target: SpCyk3
# Assay: as above
# Summary of the method: as §1
row,Binder,SPOT peptide array binding signal intensity
1,LRWRHKFFLPAIAAI,1

# Molecular target: SpHof1
# Assay: as above
# Summary of the method: as §1
row,Binder,SPOT peptide array binding signal intensity
1,LRWRHKFFLPAIAAI,33.1

# Molecular target: SpHof1-2
# Assay: as above
# Summary of the method: as §1
row,Binder,SPOT peptide array binding signal intensity
1,LRWRHKFFLPAIAAI,2.25

# Molecular target: SpHof1-3
# Assay: as above
# Summary of the method: as §1
row,Binder,SPOT peptide array binding signal intensity
1,LRWRHKFFLPAIAAI,830

# Molecular target: SpHse1
# Assay: as above
# Summary of the method: as §1
row,Binder,SPOT peptide array binding signal intensity
1,LRWRHKFFLPAIAAI,667

# Molecular target: SpLsb1
# Assay: as above
# Summary of the method: as §1
row,Binder,SPOT peptide array binding signal intensity
1,LRWRHKFFLPAIAAI,≤ 0

# Molecular target: SpLsb4
# Assay: as above
# Summary of the method: as §1
row,Binder,SPOT peptide array binding signal intensity
1,LRWRHKFFLPAIAAI,21.2

# Molecular target: SpMyo1
# Assay: as above
# Summary of the method: as §1
row,Binder,SPOT peptide array binding signal intensity
1,LRWRHKFFLPAIAAI,≤ 0

# Molecular target: SpNbp2
# Assay: as above
# Summary of the method: as §1
row,Binder,SPOT peptide array binding signal intensity
1,LRWRHKFFLPAIAAI,41.8

# Molecular target: SpPex13
# Assay: as above
# Summary of the method: as §1
row,Binder,SPOT peptide array binding signal intensity
1,LRWRHKFFLPAIAAI,6.25

# Molecular target: SpRvs167
# Assay: as above
# Summary of the method: as §1
row,Binder,SPOT peptide array binding signal intensity
1,LRWRHKFFLPAIAAI,1

# Molecular target: SpSla1-D1-D2
# Assay: as above
# Summary of the method: as §1
row,Binder,SPOT peptide array binding signal intensity
1,LRWRHKFFLPAIAAI,2

# Molecular target: SpSla1-D3
# Assay: as above
# Summary of the method: as §1
row,Binder,SPOT peptide array binding signal intensity
1,LRWRHKFFLPAIAAI,≤ 0
